Laboratory results published in PubChem BioAssay (NCATS).
Results filed as inconclusive are left out. Entries that show only a call come without a potency. Calls of active or inactive are those of the source. The call rests on the fitted dose curve; in most records, active means well fitted inhibition curve with a large enough effect; inconclusive means small, poorly fitted or top-dose-only effect; inactive means flat fitted curve, though single readings scatter.

Target: Dual specificity protein kinase CLK4 (Homo sapiens) (UniProt Q9HAZ1)
Sequence (Q9HAZ1 whole entry, looked up): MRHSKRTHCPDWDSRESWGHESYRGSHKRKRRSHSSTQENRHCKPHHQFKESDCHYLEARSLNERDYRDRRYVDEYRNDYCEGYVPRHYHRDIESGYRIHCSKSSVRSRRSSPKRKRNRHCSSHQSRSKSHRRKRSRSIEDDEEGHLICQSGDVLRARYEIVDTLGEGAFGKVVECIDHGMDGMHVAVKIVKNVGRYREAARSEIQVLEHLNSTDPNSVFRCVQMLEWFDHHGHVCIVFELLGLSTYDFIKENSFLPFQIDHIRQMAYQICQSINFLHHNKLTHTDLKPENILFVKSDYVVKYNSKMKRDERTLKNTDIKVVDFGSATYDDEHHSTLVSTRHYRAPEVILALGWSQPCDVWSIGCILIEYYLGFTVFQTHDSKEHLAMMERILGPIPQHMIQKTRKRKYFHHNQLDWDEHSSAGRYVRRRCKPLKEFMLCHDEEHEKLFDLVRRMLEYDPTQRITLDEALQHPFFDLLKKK
Experiment: qHTS Assay for Inhibitors of CDC-like Kinase 4 (ADP-FP Assay) (AID 1795); further: nearly all actives have a fitted effect of over 60% in size
Conditions: Transcreener ADP fluorescence polarization; series mostly up to 50 µM
Method: NIH Molecular Libraries Probe Production Centers Network [MLPCN] NIH Chemical Genomics Center [NCGC] MLPCN Grant: 1R03MH084827-01 Assay Submitter (PI): Tom Misteli NCGC Assay Overview: Clk4 (Invitrogen cat # PV3839) was assayed using ATP and the RS repeat peptide (AnaSpec cat # 61722) as substrates using Transcreener (trade mark), a competitive fluorescence polarization (FP) assay. For the present assay, we used the Orange TranscreenerTM ADP2 (BellBrooks Labs, Madison, Wis) detection system to monitor ADP production in the kinase reaction. […] This allows the ADP tracer to freely rotate leading to a decrease in the observed FP value. The amount of ADP produced can then be calculated using a calibration curve. The positive control for the assay was TG003 (Sigma-Aldrich, cat # 300801-52-9) which is a Clk4 inhibitor [2].
NCGC Assay Protocol Summary: Two uL/well of substrate-buffer solution (100 uM RS peptide, 1 uM ATP, 25 mM Tris pH7.5, 10 mM MgCl2, 0.5 mM EGTA, 2.5 mM DTT, 0.01% Triton X-100 final concentration) was dispensed into 1,536-well assay plates (Greiner, solid black medium-binding plates) with Aurora Discovery BioRAPTR Flying Reagent Dispenser (FRD; Beckton-Dickenson). Using a Kalypsys pin tool equipped with a 1,536-pin tool, 23 nL of compound solution was transferred to the assay plate. Two uL/well Clk4-buffer solution (6.25 nM Clk4, 25 mM Tris pH 7.5, 10 mM MgCl2, 0.5 mM EGTA, 2.5 mM DTT, 0.01% Triton X-100, final concentration) was then added using the FRD yielding a total kinase reaction volume of 4 uL/ well. Then 4 uL/well of detection mixture (4 nM orange fluorescent tracer, 1 ug/mL ADP antibody, final concentration) was then added after an hour and the polarization signal was measured using the EnVision plate reader (PerkinElmer, Waltham, MA) after 30 min of room temperature incubation using the following filters and program settings: BODIPY TMR FP dual Enh mirror (barcode 682); BODIPY-TMR 531 (barcode 105) excitation; BODIPY-TMR FP P/S polarized 595 nm filters (barcodes 210 and 211, respectively); 100% light; 150 flashes; 1.35 G-factor; Detector gains were 685 for the 1st detector; 630 for the 2nd detector.
Potency means the concentration at half of the fitted maximal effect.

Question: With `COc1cccc(Cn2c(=O)c(C)nc3cnc(N(C)C)nc32)c1` as the molecule, how does the Potency read?
Answer: inactive

Question: How did the Potency turn out when `O=c1c(-c2ccccc2)nc2cnc(N3CCOCC3)nc2n1Cc1ccc(F)cc1` was run?
Answer: inactive

Question: With `COCCn1c(=O)c(C)nc2cnc(Oc3cccc(Cl)c3)nc21` as the molecule, how does the Potency read?
Answer: inactive

Question: How did the Potency turn out when `COc1ccc(-n2c(=O)c(-c3cc(F)cc(F)c3)nc3cncnc32)cc1` was run?
Answer: inactive

Question: With `COc1cccc(Nc2ncc3nc(-c4cccs4)c(=O)n(CCC#N)c3n2)c1` as the molecule, how does the Potency read?
Answer: inactive

Question: How did the Potency turn out when `CN(C)c1ccc(-c2cncnc2Nc2ccc(F)cc2)cc1` was run?
Answer: inactive

Question: Which Potency does the source give for `COc1ccccc1CNc1ncnc2ccc(-c3ccc4c(c3)OCO4)cc12` here?
Answer: 0.0251 µM (active)

Question: With `CN(C)Cc1ccccc1-c1cc(NCc2cccs2)ncn1` as the molecule, how does the Potency read?
Answer: inactive

Question: For `COCCn1c(=O)c(-c2cccc(C#N)c2)nc2cnc(N3CCOCC3)nc21`, which Potency is on record?
Answer: inactive

Question: `COc1ccc(CNc2ncncc2-c2ccoc2)c(OC)c1` was tested. Which Potency did it give?
Answer: 14.1 µM (active)

Question: With `COc1ccc(CNc2ncncc2-c2ccc(C(=O)N(C)C)cc2)c(OC)c1` as the molecule, how does the Potency read?
Answer: inactive

Question: For `Cc1noc(C)c1-c1nccc(N2CCN(C)CC2)n1`, which Potency is on record?
Answer: inactive

Question: `COc1cccc(Cn2c(=O)c(-c3ccc(Cl)cc3)nc3cnc(N4CCOCC4)nc32)c1` was tested. Which Potency did it give?
Answer: inactive

Question: How did the Potency turn out when `COc1ccccc1CNc1ncncc1-c1ccc(C(=O)N(C)C)cc1` was run?
Answer: 12.6 µM (active)

Question: `N#CCCn1c(=O)c(-c2ccccc2)nc2cnc(N3CCOCC3)nc21` was tested. Which Potency did it give?
Answer: inactive

Question: `CCNc1ncc2nc(-c3cccs3)c(=O)n(Cc3cccs3)c2n1` was tested. Which Potency did it give?
Answer: inactive

Question: `COCCn1c(=O)c(-c2ccccc2)nc2cnc(N(C)C)nc21` was tested. Which Potency did it give?
Answer: inactive

Question: How did the Potency turn out when `N#Cc1cccc(-c2nccc(NCc3ccccc3)n2)c1` was run?
Answer: 15.8 µM (active)

Question: `Cn1cc(-c2nc3cnc(N4CCNCC4)nc3n(Cc3ccc(F)cc3)c2=O)c2ccccc21` was tested. Which Potency did it give?
Answer: inactive

Question: For `Cn1c(=O)c(-c2ccccc2)nc2cnc(OCc3ccccc3)nc21`, which Potency is on record?
Answer: inactive

Question: With `O=c1c(-c2ccccc2)nc2cnc(Nc3ccccc3)nc2n1C[C@H]1CCCO1` as the molecule, how does the Potency read?
Answer: inactive

Question: With `Cc1ccccc1-c1ccc2ncnc(N3CCN(C)CC3)c2c1` as the molecule, how does the Potency read?
Answer: inactive

Question: How did the Potency turn out when `O=c1c(CCc2ccccc2)nc2cnc(N3CCOCC3)nc2n1C1CC1` was run?
Answer: inactive

Question: How did the Potency turn out when `COCCNc1nc(-c2ccccc2C(F)(F)F)nc2ccccc12` was run?
Answer: inactive

Question: With `O=c1c(-c2cc(F)cc(F)c2)nc2cncnc2n1Cc1ccccc1Cl` as the molecule, how does the Potency read?
Answer: inactive

Question: Which Potency does the source give for `Cc1cnc(CNc2cc(-c3c(C)noc3C)ncn2)cn1` here?
Answer: inactive

Question: For `c1cncc(-c2nc(-n3ccnc3)c3ccccc3n2)c1`, which Potency is on record?
Answer: 12.6 µM (active)

Question: Which Potency does the source give for `COc1ccccc1-c1nccc(NCc2ccccc2)n1` here?
Answer: inactive

Question: For `N#Cc1cccc(-c2cncnc2NCc2ccccc2)c1`, which Potency is on record?
Answer: inactive

Question: How did the Potency turn out when `N#Cc1cccc(-c2ccc3ncnc(NC4CCNCC4)c3c2)c1` was run?
Answer: 14.1 µM (active)

Question: With `Cc1nc2cnc(N3CCN(C)CC3)nc2n(C2CC2)c1=O` as the molecule, how does the Potency read?
Answer: inactive

Question: Which Potency does the source give for `COc1ccc(CNc2ccnc(-c3ccc(C(=O)N(C)C)cc3)n2)c(OC)c1` here?
Answer: inactive

Question: With `COc1ccccc1CNc1ccnc(-c2ccccc2Cl)n1` as the molecule, how does the Potency read?
Answer: inactive

Question: `COc1ccc(CNc2ncncc2-c2c(C)noc2C)c(OC)c1` was tested. Which Potency did it give?
Answer: inactive

Question: How did the Potency turn out when `c1csc(CNc2nc(-c3ccc4c(c3)OCO4)nc3ccccc23)c1` was run?
Answer: inactive

Question: With `CN1CCN(c2ncc3ncc(=O)n(-c4ccccc4)c3n2)CC1` as the molecule, how does the Potency read?
Answer: inactive

Question: How did the Potency turn out when `CN(C)c1ncc2nc(-c3cccc(C#N)c3)c(=O)n(C[C@H]3CCCO3)c2n1` was run?
Answer: inactive

Question: With `COc1ccc2[nH]cc(CCNc3ncncc3-c3cccc(NS(C)(=O)=O)c3)c2c1` as the molecule, how does the Potency read?
Answer: 10 µM (active)

Question: How did the Potency turn out when `CN1CCN(c2cc(-c3ccccc3Cl)ncn2)CC1` was run?
Answer: inactive

Question: For `COc1ccc(CNc2nc(-c3ccc4c(c3)OCO4)nc3ccccc23)c(OC)c1`, which Potency is on record?
Answer: inactive
